# From PubChem BioAssay
# DPM-DC inhibit – S. pneumoniae DPM-DC inhibition; purified DPM-DC, PK/LDH coupled NADH fluorescence; calls only at 10 µM; 0.49% of 65,000 active; AID 556;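 active = the 320 compounds with the highest percent inhibition in the single-dose primary screen, excluding strongly autofluorescent ones, cut at about 32% in these data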;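 also: kinetic rate of NADH fluorescence loss reporting ADP formed by the decarboxylase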
# Spn PMK inh – S. pneumoniae PMK inhibition | AID 539 | 0.49% of 65,000 active | purified PMK, PK/LDH-coupled NADH absorbance 340 nm | inhibition, % at 10 µM;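 active = top-ranked compounds by inhibition in the single 10 µM screen, taking a fixed number of the strongest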;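 also: 0% = full reaction with DMSO carrier and 100% = background rate without enzyme reaction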
# Spn MK inh – S. pneumoniae mevalonate kinase inhibition | inhibition, % at 10 µM | purified MK, PK/LDH-coupled NADH absorbance 340 nm | 0.48% of 65,000 active;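 active = ranked among the strongest by inhibition in the single 10 µM screen, a fixed top-ranked set picked for dose follow-up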
# NADH coupling – inhibitors of enzymes used to reach an NAD/NADH endpoint. AID 774. coupled PK/LDH NADH assays, four targets. IC50, µM (doses to about 10 µM), inactives show at the highest dose inhibition. 0.02% of 65,000 active;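 active = single-dose screening hits from any of four coupled enzyme assays that gave an IC50 when retested across doses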;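 also: the DPM-DC format reads NADH fluorescence rather than 340 nm absorbance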
# Fluor 339 460 – intrinsic fluorescence of library compounds, ex339/em460 – biochemical, MLSMR library, data from DPM-DC assay, artefact control, profiling panel; compound autofluorescence, ex339/em460 nm, NADH buffer; hits give high values; 1 = no-compound wells, NADH background; fluorescence fold increase at 10 µM; 5.5% of 65,000 active; AID 709;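 active = at 10 µM, mean starting fluorescence two-fold or more over control wells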;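 also: signal is the first read of a kinetic run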
# Abs 340nm – compounds absorbing at 340 nm | fold change at 10 µM | 65,000 tested, under 10 active | AID 708 | compound absorbance at 340 nm, fold over control;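 active = at 10 µM dose, initial 340 nm absorbance at least 2 fold that of control wells; inactive = change under 2 fold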;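 also: initial absorbance extrapolated from kinetic A340 decline of NADH oxidation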
# The depositor's hits bear a star; i = inactive; nt = no result shown; + = active, no number. This is a sample that favours compounds with a hit; in the whole collection about 6.8% have one here.
SMILES,DPM-DC inhibit,Spn PMK inh,Spn MK inh,NADH coupling,Fluor 339 460,Abs 340nm
Cc1cc2n(n1)C(c1ccccc1)Nc1ccccc1-2 (centres undefined),i,21.0,2.0,7.0%,2.01*,1.02
COc1cc2cc(C(c3nnnn3C3CCCC3)N3CCCCCC3)c(=O)[nH]c2cc1OC (centres undefined),i,11.0,8.0,4.0%,1.56,1.04
Cc1ccc(CNc2ccc(N3CCOCC3)c(C(=O)O)c2)s1,i,0.0,3.0,4.0%,2.39*,1.03
CCOc1ccccc1N1CCN(S(=O)(=O)c2cccc3nsnc23)CC1,i,5.0,9.0,2.0%,1.02,0.99
CCOC(=O)CNC(=O)Nc1cc(C(C)(C)C)nn1-c1ccccc1,i,0.0,6.0,2.0%,1.18,1.02
O=C(Nc1nnc(-c2ccccc2)o1)c1nc2ccccc2s1,nt,5.0,1.0,3.0%,2.19*,1.14
CCN(CC)C(=O)CSc1nc(C)cc(-c2cccs2)c1C#N,i,8.0,11.0,10.0%,1.12,1.08
Cn1nnc(NC(=O)C(c2ccccc2)c2ccccc2)n1,i,7.0,4.0,4.0%,1.1,1.02
Cc1cc2n(n1)C(c1sccc1C)Nc1ccccc1-2 (centres undefined),i,2.0,3.0,3.0%,1.82,1.01
COC(=O)COc1ccc2c(=O)c(Oc3ccccc3)c(C)oc2c1,i,0.0,11.0,4.0%,1.13,1.04
CC(C)c1nnc(NC(=O)c2cccs2)s1,i,4.0,6.0,3.0%,1.03,1.11
Cc1cccn2c(=O)c3cc(C#N)c(=N)n(CCN4CCOCC4)c3nc12,nt,0.0,11.0,6.0%,1.91,1.04
O=C(CN1CCC(O)(c2ccccc2F)CC1)NCCc1c[nH]c2ccccc12,i,0.0,7.0,2.0%,1.06,1.01
CCCCn1c(=NC(C)=O)c(C#N)cc2c(=O)n3cccc(C)c3nc21,nt,8.0,8.0,8.0%,3.88*,1.07
O=C(Nc1ccc2oc(-c3ccccc3Cl)nc2c1)c1ncn[nH]1,nt,0.0,12.0,6.0%,2.1*,1.05
CCOC(=O)c1sc2nc(N3CCOCC3)c3c(c2c1N)CCC3,nt,5.0,17.0,11.0%,3.64*,1.15
CC(C)c1nc(N2CCCC2)c(C#N)c2c1CCCC2,nt,0.0,1.0,1.0%,2.12*,1.05
CCc1ccc(C2C3=C(CC(C)(C)CC3=O)Nc3c2c(=O)[nH]c2nc(C)nn32)cc1 (centres undefined),nt,0.0,0.0,0.0%,3.42*,1.08
CCOc1ccc2nc(NCCNC(=O)C3CC3)c(C)cc2c1,nt,7.0,7.0,7.0%,3.76*,1.02
Cc1nn2c(N3CCN(C(=O)c4ccco4)CC3)cc(C(C)(C)C)nc2c1-c1ccccc1,i,0.0,0.0,0.0%,2.64*,1.13
CCC(=O)n1nc(NCc2ccccc2OC)nc1NCc1ccccc1OC,i,9.0,3.0,4.0%,1.1,1.04
CC(C)Cn1c(N)c(C(=O)NCCN2CCOCC2)c2nc3ccccc3nc21,nt,7.0,12.0,5.0%,2.93*,0.99
CCOC(=O)N1CCN(C(=O)Nc2ccc3nc(-c4ccccn4)c(-c4ccccn4)nc3c2)CC1,nt,0.0,5.0,3.0%,2.18*,1.11
Cc1cc2nc(-c3ccc(SCC(=O)N4CCN(C(=O)c5ccco5)CC4)nc3)[nH]c2cc1C,nt,7.0,11.0,9.0%,4.44*,1.29
Cc1ccc(-c2noc(CN3C(C)CCCC3C)n2)cc1 (centres undefined),i,15.0,11.0,5.0%,1.06,0.99
SMILES,DPM-DC inhibit,Spn PMK inh,Spn MK inh,NADH coupling,Fluor 339 460,Abs 340nm
CSc1ccc2[nH]c(=O)cc(C)c2c1,nt,1.0,2.0,2.0%,3.75*,1.02
COc1ccc(-c2nc3ccccc3c(=O)n2CCN2CCOCC2)cc1,i,4.0,6.0,3.0%,1.1,1.03
O=C(O)CCc1n[nH]c(=S)[nH]c1=O,i,4.0,7.0,4.0%,1.02,1.04
CCOC(=O)CSC1=Nc2ccccc2C2=NC(CC(=O)NCc3cccs3)C(=O)N12 (centres undefined),i,9.0,6.0,3.0%,1.19,1.03
Cc1ccc(-c2cn3cccnc3n2)cc1NC(=O)c1c(-c2ccccc2Cl)noc1C,nt,10.0,0.0,5.0%,5.22*,1.03
O=C(Nn1nnnc1Nc1ccccc1)C12CC3CC(CC(C3)C1)C2,i,0.0,15.0,5.0%,1.12,1.05
N#C/C(=C(/O)COC(=O)CCc1ccc(S(=O)(=O)N2CCOCC2)cc1)c1nc2ccccc2[nH]1,i,20.0,75.0*,34.0%,1.49,1.08
Nc1nnc(-c2ccco2)s1,i,0.0,3.0,4.0%,1.01,1.03
